Substitutions are numbered along the chain they refer to.
What was measured:
Assay in all cases: PBM; 200 nM protein, PBS
Settings in all cases: dsDNA, one strand shown
NKX2-5 [1] = molecular target: NKX2-5 (Homo sapiens, UniProt P52952 125-210, R139K)
SIX6 [2] = molecular target: T1, SIX6 (Homo sapiens, UniProt O95475 114-200, L167I)
T1 sequence: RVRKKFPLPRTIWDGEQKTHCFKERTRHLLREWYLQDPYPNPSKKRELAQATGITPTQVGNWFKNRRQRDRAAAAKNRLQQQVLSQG

SIX6 [3] = molecular target: T2, SIX6 (Homo sapiens, UniProt O95475 114-200, L143V)
T2 sequence: T1 sequence with L30V, I54L

SIX6 [4] = molecular target: T3, SIX6 (Homo sapiens, UniProt O95475 114-200, H141N)
T3 sequence: T1 sequence with H28N, I54L

SIX6 [5] = molecular target: T4, SIX6 (Homo sapiens, UniProt O95475 114-200, T165P)
T4 sequence: T1 sequence with T52P, I54L

SIX6 [6] = molecular target: T5, SIX6 (Homo sapiens, UniProt O95475 114-200, L167M)
T5 sequence: T1 sequence with I54M

SIX6 [7] = molecular target: T6, SIX6 (Homo sapiens, UniProt O95475 114-200, L143M)
T6 sequence: T1 sequence with L30M, I54L

SIX6 [8] = molecular target: T7, SIX6 (Homo sapiens, UniProt O95475 114-200, L143I)
T7 sequence: T1 sequence with L30I, I54L

SIX6 [9] = molecular target: T8, SIX6 (Homo sapiens, UniProt O95475 114-200, T165G)
T8 sequence: T1 sequence with T52G, I54L

HOXA2 [10] = molecular target: HOXA2 (Homo sapiens, UniProt O43364 129-215, R185T)
SIX6 [11] = molecular target: T9, SIX6 (Homo sapiens, UniProt O95475 114-200, T139Q)
T9 sequence: T1 sequence with T26Q, I54L

ALX3 [12] = molecular target: ALX3 (Homo sapiens, UniProt O95076 139-225, N203Q)
SIX6 [13] = molecular target: T10, SIX6 (Homo sapiens, UniProt O95475 114-200, T165A)
T10 sequence: T1 sequence with T52A, I54L

HOXA2 [14] = molecular target: HOXA2 (Homo sapiens, UniProt O43364 129-215, R185K)
SIX6 [15] = molecular target: T11, SIX6 (Homo sapiens, UniProt O95475 114-200, L167V)
T11 sequence: T1 sequence with I54V

ALX3 [16] = molecular target: ALX3 (Homo sapiens, UniProt O95076 139-225)
SIX6 [17] = molecular target: T12, SIX6 (Homo sapiens, UniProt O95475 114-200)
T12 sequence: T1 sequence with I54L

ALX3 [18] = molecular target: ALX3 (Homo sapiens, UniProt O95076 139-225, L168Q)
SIX6 [19] = molecular target: T13, SIX6 (Homo sapiens, UniProt O95475 114-200, T165I)
T13 sequence: T1 sequence with T52I, I54L

ALX3 [20] = molecular target: ALX3 (Homo sapiens, UniProt O95076 139-225, L168V)
HOXA2 [21] = molecular target: HOXA2 (Homo sapiens, UniProt O43364 129-215, Y150S)
ALX3 [22] = molecular target: ALX3 (Homo sapiens, UniProt O95076 139-225, N203S)
HOXA2 [23] = molecular target: HOXA2 (Homo sapiens, UniProt O43364 129-215)
NKX2-5 [24] = molecular target: NKX2-5 (Homo sapiens, UniProt P52952 125-210)
PRRX1 [25] = molecular target: PRRX1 (Homo sapiens, UniProt P54821 80-166, F113S)
NKX2-6 [26] = molecular target: T14, NKX2-6 (Homo sapiens, UniProt A6NCS4 118-204, R150C)
T14 sequence: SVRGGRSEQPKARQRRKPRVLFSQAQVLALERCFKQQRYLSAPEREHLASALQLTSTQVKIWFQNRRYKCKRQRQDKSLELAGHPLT

NKX2-6 [27] = molecular target: T15, NKX2-6 (Homo sapiens, UniProt A6NCS4 118-204)
T15 sequence: T14 sequence with C33R

NKX2-6 [28] = molecular target: T16, NKX2-6 (Homo sapiens, UniProt A6NCS4 118-204, F151L)
T16 sequence: T14 sequence with C33R, F34L

NKX3-2 [29] = molecular target: NKX3-2 (Homo sapiens, UniProt P78367 192-278, P234S)
PRRX1 [30] = molecular target: PRRX1 (Homo sapiens, UniProt P54821 80-166)
NKX3-2 [31] = molecular target: NKX3-2 (Homo sapiens, UniProt P78367 192-278)
HOXA4 [32] = molecular target: HOXA4 (Homo sapiens, UniProt Q00056 201-287, W262R)
HOXA4 [33] = molecular target: HOXA4 (Homo sapiens, UniProt Q00056 201-287, R217L)
HOXA4 [34] = molecular target: HOXA4 (Homo sapiens, UniProt Q00056 201-287)
HOXA4 [35] = molecular target: HOXA4 (Homo sapiens, UniProt Q00056 201-287, W262F)
HOXA4 (Homo sapiens, UniProt Q00056 201-287, W262F), sequence (Q00056 201-287 W262F): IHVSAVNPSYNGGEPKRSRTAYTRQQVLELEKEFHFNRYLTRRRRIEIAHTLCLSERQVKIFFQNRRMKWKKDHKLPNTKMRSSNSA

NKX2-5 (Homo sapiens, UniProt P52952 125-210, R139K), sequence (P52952 125-210 R139K): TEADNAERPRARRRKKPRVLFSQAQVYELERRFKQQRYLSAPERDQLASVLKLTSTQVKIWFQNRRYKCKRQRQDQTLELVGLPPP
NKX2-5 (Homo sapiens, UniProt P52952 125-210), sequence (P52952 125-210): as the sequence (P52952 125-210 R139K) above, with K15R counted along it
PRRX1 (Homo sapiens, UniProt P54821 80-166, F113S), sequence (P54821 80-166 F113S): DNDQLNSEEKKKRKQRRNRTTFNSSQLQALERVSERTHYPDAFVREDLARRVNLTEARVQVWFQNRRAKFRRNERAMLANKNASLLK
PRRX1 (Homo sapiens, UniProt P54821 80-166), sequence (P54821 80-166): as the sequence (P54821 80-166 F113S) above, with S34F counted along it
NKX3-2 (Homo sapiens, UniProt P78367 192-278), sequence (P78367 192-278): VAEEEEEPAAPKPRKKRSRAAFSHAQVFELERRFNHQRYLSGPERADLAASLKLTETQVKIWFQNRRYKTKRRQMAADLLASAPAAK
ALX3 (Homo sapiens, UniProt O95076 139-225), sequence (O95076 139-225): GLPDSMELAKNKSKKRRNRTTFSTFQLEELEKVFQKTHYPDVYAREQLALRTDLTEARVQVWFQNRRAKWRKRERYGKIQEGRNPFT
HOXA2 (Homo sapiens, UniProt O43364 129-215, Y150S), sequence (O43364 129-215 Y150S): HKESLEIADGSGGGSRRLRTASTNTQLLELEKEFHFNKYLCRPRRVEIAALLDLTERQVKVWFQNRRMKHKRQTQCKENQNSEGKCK
HOXA2 (Homo sapiens, UniProt O43364 129-215), sequence (O43364 129-215): as the sequence (O43364 129-215 Y150S) above, with S22Y counted along it
HOXA2 (Homo sapiens, UniProt O43364 129-215, R185T), sequence (O43364 129-215 R185T): as the sequence (O43364 129-215 Y150S) above, with S22Y, R57T counted along it
HOXA4 (Homo sapiens, UniProt Q00056 201-287, R217L), sequence (Q00056 201-287 R217L): as the sequence (Q00056 201-287 W262F) above, with R17L, F62W counted along it
HOXA4 (Homo sapiens, UniProt Q00056 201-287), sequence (Q00056 201-287): as the sequence (Q00056 201-287 W262F) above, with F62W counted along it
ALX3 (Homo sapiens, UniProt O95076 139-225, N203S), sequence (O95076 139-225 N203S): as the sequence (O95076 139-225) above, with N65S counted along it
HOXA4 (Homo sapiens, UniProt Q00056 201-287, W262R), sequence (Q00056 201-287 W262R): as the sequence (Q00056 201-287 W262F) above, with F62R counted along it
ALX3 (Homo sapiens, UniProt O95076 139-225, N203Q), sequence (O95076 139-225 N203Q): as the sequence (O95076 139-225) above, with N65Q counted along it
HOXA2 (Homo sapiens, UniProt O43364 129-215, R185K), sequence (O43364 129-215 R185K): as the sequence (O43364 129-215 Y150S) above, with S22Y, R57K counted along it
ALX3 (Homo sapiens, UniProt O95076 139-225, L168Q), sequence (O95076 139-225 L168Q): as the sequence (O95076 139-225) above, with L30Q counted along it
ALX3 (Homo sapiens, UniProt O95076 139-225, L168V), sequence (O95076 139-225 L168V): as the sequence (O95076 139-225) above, with L30V counted along it
NKX3-2 (Homo sapiens, UniProt P78367 192-278, P234S), sequence (P78367 192-278 P234S): as the sequence (P78367 192-278) above, with P43S counted along it

Question: Which binding signal (NKX2-5 [1]) does the source give for CAGCGGCC here?
Answer: 8.81 upbm affinity estimate (log intensity, higher = more binding, comparable within an allelic series)

Question: What about the binding signal (SIX6 [2]) of the same sequence?
Answer: 8.85 upbm affinity estimate (log intensity, higher = more binding, comparable within an allelic series)

Question: And the binding signal (SIX6 [3])?
Answer: 8.77 upbm affinity estimate (log intensity, higher = more binding, comparable within an allelic series)

Question: And the binding signal (SIX6 [4])?
Answer: 8.79 upbm affinity estimate (log intensity, higher = more binding, comparable within an allelic series)

Question: What about the binding signal (SIX6 [5]) of the same sequence?
Answer: 8.97 upbm affinity estimate (log intensity, higher = more binding, comparable within an allelic series)

Question: What about the binding signal (SIX6 [6]) of the same sequence?
Answer: 8.8 upbm affinity estimate (log intensity, higher = more binding, comparable within an allelic series)

Question: And the binding signal (SIX6 [7])?
Answer: 8.83 upbm affinity estimate (log intensity, higher = more binding, comparable within an allelic series)

Question: And the binding signal (SIX6 [8])?
Answer: 8.89 upbm affinity estimate (log intensity, higher = more binding, comparable within an allelic series)

Question: And the binding signal (SIX6 [9])?
Answer: 8.88 upbm affinity estimate (log intensity, higher = more binding, comparable within an allelic series)

Question: What about the binding signal (HOXA2 [10]) of the same sequence?
Answer: 7.12 upbm affinity estimate (log intensity, higher = more binding, comparable within an allelic series)

Question: And the binding signal (SIX6 [11])?
Answer: 8.81 upbm affinity estimate (log intensity, higher = more binding, comparable within an allelic series)

Question: What about the binding signal (ALX3 [12]) of the same sequence?
Answer: 7.77 upbm affinity estimate (log intensity, higher = more binding, comparable within an allelic series)

Question: What about the binding signal (SIX6 [13]) of the same sequence?
Answer: 8.75 upbm affinity estimate (log intensity, higher = more binding, comparable within an allelic series)

Question: And the binding signal (HOXA2 [14])?
Answer: 10.2 upbm affinity estimate (log intensity, higher = more binding, comparable within an allelic series)

Question: And the binding signal (SIX6 [15])?
Answer: 8.83 upbm affinity estimate (log intensity, higher = more binding, comparable within an allelic series)

Question: What about the binding signal (ALX3 [16]) of the same sequence?
Answer: 7.75 upbm affinity estimate (log intensity, higher = more binding, comparable within an allelic series)

Question: And the binding signal (SIX6 [17])?
Answer: 8.8 upbm affinity estimate (log intensity, higher = more binding, comparable within an allelic series)

Question: What about the binding signal (ALX3 [18]) of the same sequence?
Answer: 7.78 upbm affinity estimate (log intensity, higher = more binding, comparable within an allelic series)

Question: And the binding signal (SIX6 [19])?
Answer: 8.74 upbm affinity estimate (log intensity, higher = more binding, comparable within an allelic series)

Question: What about the binding signal (ALX3 [20]) of the same sequence?
Answer: 7.74 upbm affinity estimate (log intensity, higher = more binding, comparable within an allelic series)

Question: What about the binding signal (HOXA2 [21]) of the same sequence?
Answer: 10.4 upbm affinity estimate (log intensity, higher = more binding, comparable within an allelic series)

Question: What about the binding signal (ALX3 [22]) of the same sequence?
Answer: 7.77 upbm affinity estimate (log intensity, higher = more binding, comparable within an allelic series)

Question: What about the binding signal (HOXA2 [23]) of the same sequence?
Answer: 7.19 upbm affinity estimate (log intensity, higher = more binding, comparable within an allelic series)

Question: And the binding signal (NKX2-5 [24])?
Answer: 8.82 upbm affinity estimate (log intensity, higher = more binding, comparable within an allelic series)

Question: Which results are given for CACTTAGC?
Answer: binding signal (NKX2-5 [1]): 12.6 upbm affinity estimate (log intensity, higher = more binding, comparable within an allelic series); binding signal (PRRX1 [25]): 9.83 upbm affinity estimate (log intensity, higher = more binding, comparable within an allelic series); binding signal (NKX2-6 [26]): 11.7 upbm affinity estimate (log intensity, higher = more binding, comparable within an allelic series); binding signal (NKX2-6 [27]): 13.5 upbm affinity estimate (log intensity, higher = more binding, comparable within an allelic series); binding signal (NKX2-6 [28]): 10.8 upbm affinity estimate (log intensity, higher = more binding, comparable within an allelic series); binding signal (NKX3-2 [29]): 12.9 upbm affinity estimate (log intensity, higher = more binding, comparable within an allelic series); binding signal (PRRX1 [30]): 11.8 upbm affinity estimate (log intensity, higher = more binding, comparable within an allelic series); binding signal (NKX2-5 [24]): 12.5 upbm affinity estimate (log intensity, higher = more binding, comparable within an allelic series); binding signal (NKX3-2 [31]): 13 upbm affinity estimate (log intensity, higher = more binding, comparable within an allelic series)

Question: For GGCAGGAC, which binding signal (NKX2-5 [1]) is on record?
Answer: 8.66 upbm affinity estimate (log intensity, higher = more binding, comparable within an allelic series)

Question: And the binding signal (HOXA4 [32])?
Answer: 9.94 upbm affinity estimate (log intensity, higher = more binding, comparable within an allelic series)

Question: And the binding signal (PRRX1 [25])?
Answer: 9.23 upbm affinity estimate (log intensity, higher = more binding, comparable within an allelic series)

Question: What about the binding signal (HOXA4 [33]) of the same sequence?
Answer: 9.72 upbm affinity estimate (log intensity, higher = more binding, comparable within an allelic series)

Question: What about the binding signal (HOXA4 [34]) of the same sequence?
Answer: 9.8 upbm affinity estimate (log intensity, higher = more binding, comparable within an allelic series)

Question: What about the binding signal (HOXA4 [35]) of the same sequence?
Answer: 9.93 upbm affinity estimate (log intensity, higher = more binding, comparable within an allelic series)

Question: What about the binding signal (PRRX1 [30]) of the same sequence?
Answer: 8.98 upbm affinity estimate (log intensity, higher = more binding, comparable within an allelic series)

Question: What about the binding signal (NKX2-5 [24]) of the same sequence?
Answer: 8.83 upbm affinity estimate (log intensity, higher = more binding, comparable within an allelic series)

From PMC11006913
